# Screening results (PubChem)
# Mcl1 Bid PPI – Mcl-1/Bid binding inhibitors, primary screen, biochemical, TR-FRET, 1536-well; TR-FRET Mcl-1/Bid-Dy647 peptide binding; inhibition, % at 21.7 µM; actives 0.97% (n = 220,000); AID 1021, 2008;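 active = compounds that cut the binding signal by more than half at the single screening dose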;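 also: His-tagged Mcl-1 with europium anti-His antibody binding Bid BH3 peptide; 0% = Mcl-1 plus peptide wells and 100% = peptide-only wells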
# Target sequence (Q07820 whole entry, looked up): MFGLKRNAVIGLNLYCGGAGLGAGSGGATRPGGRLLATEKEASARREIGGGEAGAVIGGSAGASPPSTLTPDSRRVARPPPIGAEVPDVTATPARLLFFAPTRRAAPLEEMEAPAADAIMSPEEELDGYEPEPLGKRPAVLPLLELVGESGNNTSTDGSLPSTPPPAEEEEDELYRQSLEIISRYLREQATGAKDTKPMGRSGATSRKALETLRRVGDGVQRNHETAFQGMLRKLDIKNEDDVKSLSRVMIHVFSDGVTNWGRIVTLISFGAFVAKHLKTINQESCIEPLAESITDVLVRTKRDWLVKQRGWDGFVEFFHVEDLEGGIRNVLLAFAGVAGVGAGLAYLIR
# Calpain2 inh – inhibitors of pig calpain II, primary screen, biochemical, fluorogenic peptide substrate, 1536-well; purified calpain II, 30 min; inhibition, % at 16 µM; actives 0.37% (n = 220,000);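 active = inhibition above about 50%, limit read from the data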
# Mcl1-Noxa inh – Mcl-1/Noxa binding inhibitors, primary screen, biochemical, TR-FRET, 1536-well; Induced myeloid leukemia cell differentiation protein Mcl-1 (Homo sapiens), Q07820; TR-FRET Mcl-1/Noxa peptide binding, 2 h; inhibition, % at 21.7 µM; actives 1.5% (n = 220,000);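 active = compounds that cut the protein-peptide binding signal by more than 50% relative to plate controls in a single-dose test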;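 also: His-tagged Mcl-1 with rhodamine Noxa BH3 peptide and terbium anti-His antibody; 0% = Mcl-1 plus Noxa peptide wells and 100% = peptide-only wells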
# L929 necroptosis – inhibitors of zVAD-triggered necroptosis, primary screen, L929 cells | actives 0.38% (n = 220,000) | viability rescue, % at 10 µM | AID 1377, 2008 | L929 zVAD necroptosis rescue, ATP luminescence, 24 h; with zVAD 60 µM;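 active = activation, scaled between plate controls, above about 75%, limit read from the data; inactive = activation under that limit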;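 also: 0% = zVAD with DMSO and 100% = DMSO alone without zVAD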
# Mcl-1 Bim block – inhibitors of Bim peptide binding to Mcl-1, primary screen, biochemical, bead-based flow cytometry, multiplex. Bim peptide-Mcl-1 binding. inhibition, % at 10 µM. actives 0.1% (n = 190,000). AID 1009, 2008; in the data active = inhibition above about 40%;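 also: 0% = no compound tracer wells and 100% = peptide blocker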
# TNF death inh – inhibitors of TNF-alpha triggered necroptosis, primary screen, cell-based, Jurkat FADD-/-, single concentration; Jurkat FADD-/- TNF necroptosis rescue, ATP luminescence, 24 h; 0 = TNF only, 100 = no-TNF cells; activation (protection from cell death), % at 10 µM; actives 0.068% (n = 220,000);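 active = activation, meaning protection from cell death, of at least 50% relative to plate controls; inactive = activation below 50%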;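 also: necroptosis triggered by 40 ng/mL TNF-alpha added together with compound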
# Active calls of the source: *; . = no result shown. Compounds with a hit are over-represented: about 2.8% of the library has one in this group of screens.
SMILES,Mcl1 Bid PPI,Calpain2 inh,Mcl1-Noxa inh,L929 necroptosis,Mcl-1 Bim block,TNF death inh
CCN(CC)S(=O)(=O)c1ccc(/C=C/C(=O)OCC(=O)N(C)C)cc1,-1,6,10,-1,1,-1
CN(C)/C=C1\SC(=S)N(N2C(=O)C3C4C=CC(C4)C3C2=O)C1=O (centres undefined),-13,-8,7,1,-1,0
COc1cc(/C=N/NC2=NCCCCC2)ccc1O,-32,-12,19,0,.,1
CC(C)NC(=O)CSc1nnc(-c2ccc(F)cc2)c2ccccc12,1,-27,18,0,-1,-2
O=C(O)C1Nc2c(C(=O)N3CCOCC3)cccc2C2C=CCC12 (centres undefined),5,-33,80*,1,6,0
COc1ccc(NC(=O)COC(=O)c2cc(SC)ccc2Cl)c(OC)c1,3,9,19,0,-3,1
Cc1cccc(-n2[nH]c3c4c(ccc3c2=O)C(=O)c2ccccc2C4=O)c1,-9,16,55*,1,-5,-2
CC(=O)NC(Cc1cccc(C)c1)C(=O)NC1CCN(C(=O)c2ccc([N+](=O)[O-])cc2)CC1 (centres undefined),8,26,12,0,-2,1
CCN(c1ccc(N=Cc2c(O)n(Cc3ccc(OC)cc3)c(=O)c3ccccc23)cc1)C(C)C,-18,-43,59*,3,.,4
COc1ccc(C(=O)N2N=C3CC(C)(C)OCC3C2c2ccccc2)cc1 (centres undefined),3,3,-12,.,-4,1
Cc1cc(-c2csc(NC(=O)c3ccccc3C(F)(F)F)n2)c(C)n1Cc1ccccc1,-25,11,-12,4,-1,-2
CC(=O)N(/N=C/c1cccc(C)c1)c1nc(-c2ccc(Br)cc2)cs1,99*,-30,2,0,-2,0
Cc1c(Cl)cccc1NS(=O)(=O)c1ccc2c(c1)C1C=CCC1C(c1ccc(C(=O)O)cc1)N2 (centres undefined),100*,45,103*,0,2,-1
Cc1noc(C)c1-c1nc(CSc2ccccc2)no1,-24,0,-11,0,.,0
CCOC(=O)COc1ccc(/C=C2\NC(=S)N(CC)C2=O)cc1,-62,22,4,2,-1,3
C=CCn1nnc2sc3c(c2c1=O)CCC(C)C3 (centres undefined),-4,-79,-3,0,3,2
COCc1cc(=O)[nH]c(/N=C(\N)Nc2ccccc2C)n1,5,18,15,0,-2,-1
CC1=NOC(=O)/C1=C\c1ccc(-c2ccc(Br)cc2)o1,40,-29,66*,-1,-3,-5
CN(C)c1cccc(NC(=O)C2(C)CC2(Cl)Cl)c1 (centres undefined),-68,-6,39,1,84*,3
CCOC(=O)/C(=C\c1ccccc1)NC(=O)c1ccccc1,-7,-5,6,0,.,-1
CCCCNC(=O)c1onc(CCl)c1C(=O)OC,-8,19,3,0,-1,-11
CN(C1=NC(=O)CS1)c1ccc(O)cc1,97*,13,-6,0,.,3
CC(C)(C)c1ccc(NC(=S)NCCc2ccccn2)cc1,51*,2,23,1,.,-12
N/C(CS(=O)(=O)c1ccc(F)cc1)=N\O,78*,-26,-6,0,.,0
CCCCC[C@H](O)/C=C/[C@@H]1[C@@H](C/C=C\CCCC(=O)OC)[C@@H](O)C[C@H]1O,98*,21,43,50,0,-8
O=C(O)c1cnn2c(-c3ccc(F)cc3)ccnc12,0,-139,0,12,0,0
